From PubChem
CHRM4 antagonist = blocks acetylcholine activation of human M4 receptor. hit rate 0.73% among 360,000. AID 624125. P08173. CHO-hM4 cells, ACh EC80, Fluo-8 calcium fluorescence. inhibition, % at 3 µM;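 active = inhibition above its plate's cutoff, the mean inhibition of sample wells plus 3 SD, cut at about 27% in these data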;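 note: 0% = acetylcholine EC80 with DMSO and 100% = DMSO without agonist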
Target sequence (P08173 whole entry, looked up): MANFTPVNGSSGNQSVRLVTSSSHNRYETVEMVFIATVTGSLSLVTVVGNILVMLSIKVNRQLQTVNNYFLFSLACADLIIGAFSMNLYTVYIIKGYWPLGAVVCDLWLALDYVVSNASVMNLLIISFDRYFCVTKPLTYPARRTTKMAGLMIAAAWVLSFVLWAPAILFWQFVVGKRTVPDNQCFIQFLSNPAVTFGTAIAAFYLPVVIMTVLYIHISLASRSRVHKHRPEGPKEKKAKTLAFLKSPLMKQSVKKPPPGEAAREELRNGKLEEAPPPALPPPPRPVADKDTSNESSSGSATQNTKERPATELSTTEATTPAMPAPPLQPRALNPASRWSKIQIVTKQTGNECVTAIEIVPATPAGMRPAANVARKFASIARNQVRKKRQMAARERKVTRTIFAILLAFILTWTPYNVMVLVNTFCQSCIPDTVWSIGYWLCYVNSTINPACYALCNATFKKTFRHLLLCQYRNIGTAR
M4 ag = agonists of human muscarinic M4 receptor (CHRM4). CHO-K1 hM4/Gqi5, Fluo-8 calcium fluorescence; vehicle 0%, full acetylcholine response 100%. activation, % at 3 µM. hit rate 0.14% among 360,000. AID 624127;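 active = activation above the run mean over all test wells plus 3 SD, cut at about 32% in these data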;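 note: peak over basal fluorescence ratio per well then scaled between controls; 0% = DMSO wells and 100% = acetylcholine at EC100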
CHO-K1 Ca PAM = nonselective activator or artifact in parental CHO-K1 calcium assay. ATP EC20, Fluo-8 calcium fluorescence; 0% at ATP EC20, 100% at ATP max. activation, % at 3 µM. hit rate 0.02% among 360,000. AID 602247;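 active = activation above the run cutoff, the mean activation of all test compounds plus 3 SD, cut at about 40% in these data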;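 note: peak over basal fluorescence ratio in a 140 s read after ATP addition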
M4 PAM = potentiates acetylcholine response at human M4 receptor | P08173 | CHO-K1 hM4/Gqi5, Fluo-8 calcium fluorescence, ACh EC20; 0% = ACh EC20, 100% = maximal ACh | activation, % at 3 µM | hit rate 0.4% among 360,000 | AID 624126;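 active = activation above its plate's cutoff, the mean activation of sample wells plus 3 SD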
M1 ag parental = counter-screen for M1 agonists: effect in parental CHO-K1 cells. Fluo-8 calcium fluorescence; scaled to maximal ATP response, vehicle zero. hit rate 0.48% among 360,000. activation, % at 3 µM. AID 602248; in the data active = activation above about 15%;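 note: untransfected CHO-K1 host cells lacking M1 receptor as counterscreen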
CHO-K1 Ca antag = counter-screen for M1 antagonists: effect in parental CHO-K1 cells; ATP-induced calcium, Fluo-8 fluorescence; inhibition, % at 3 µM; hit rate 0.6% among 360,000;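 active = inhibition above a per-plate cutoff, the plate's mean sample inhibition plus 3 SD, cut at about 24% in these data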;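 note: 0% = DMSO plus EC80 ATP and 100% = DMSO alone without ATP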
* hit, by the source's call. Only some compounds are listed: those with a hit (about 2% of all), similar ones and a draw of the others.

SMILES	CHRM4 antagonist	M4 ag	CHO-K1 Ca PAM	M4 PAM	M1 ag parental	CHO-K1 Ca antag
O=C(CCC(=O)N1CCN(Cc2ccccc2)CC1)Nc1nnc(C2CCCCC2)s1	2	1	1	0	1	-3
CCN(CC)c1ccc(/C=C/c2ccc3ccc(OC)cc3[n+]2CC)cc1	36*	22	-25	-15	11	57*
CCCCn1c(N)c(N(CCC(C)C)C(=O)c2ccccc2-n2cnnn2)c(=O)[nH]c1=O	1	0	12	7	6	5
C/C(=N\NC(=O)c1ccc(NS(=O)(=O)c2cccs2)cc1)c1cccs1	1	0	-2	-2	0	-9
CCCOC(=O)C1=C(C)OC23OC(N)=C(C#N)C12C(=O)c1ccccc13 (centres undefined)	34*	0	-5	-16	0	-2
CCOC(=O)Nc1ccc2c(c1)N(C(=O)CN1CCN(C)CC1)c1ccccc1S2	24	3	17	-27	2	-6
O=C(CN1CCCC1)N1c2ccccc2Sc2ccccc21	61*	0	4	-25	0	-11
Cc1ccc(N2C(=O)C3CCCN3C2=S)cc1 (centres undefined)	2	3	1	-2	1	-9
COc1ccccc1C(=O)Nc1ccc(-c2nnc(SCC(=O)O)n2C)cc1	37*	2	16	19	0	-12
Cc1nn(-c2ccccc2)nc1C(=O)NNC(=O)c1ccc(C(F)(F)F)cc1	-7	2	10	-4	2	-3
COc1ccc(NC2CCCN(C(=O)c3ccc(OC)cc3OC)C2)cc1 (centres undefined)	31*	11	11	-2	0	-2
COc1ccc(CNc2ncnc3c2[nH]c2ccccc23)cc1	20	22	-11	-15	19*	21
CN(C)CC#CCOC(c1ccccc1)c1ccccc1	27*	0	-6	-24	0	-12
COc1ccc(CN2C[C@@H](CO)O[C@@H](n3cnc4c(N5CCCC5)ncnc43)C2)cc1	-23	2	19	17*	1	-12
CC(C)(C)C1CCC(CN2C(Nc3ccccc3)=NC[C@@H]2Cc2ccccc2)CC1 (some centres undefined)	50*	23	20	-14	17*	5
COc1ccc(NC(=O)C(Sc2ccccc2)c2ccccc2)c(OC)c1 (centres undefined)	-15	-2	43*	12	3	-21
O=C(NCc1cccc(C(F)(F)F)c1)c1[nH]c(C(F)(F)F)nc1-c1ccccc1	7	14	-12	-4	6	20
Cc1csc(C(=O)O)c1-c1c(C)csc1C(=O)O	-6	1	15	23*	0	0
Cc1ccc(C(=O)N2CCN(c3ccccn3)CC2)cc1Cl	-11	4	14	-1	3	-12
CCc1nc2ccc(C(=O)Nc3cccc(OCC(=O)N(C)C)c3)cn2c1N(C)Cc1ccc(OC)cc1	4	15	-6	-11	4	6
CC(C)C(=O)Nc1cc(=O)[nH]c2ncnn12	-11	0	6	19*	0	-11
CN(C)c1ccc(/C=C/c2nc3ccccc3c(=O)n2-c2ccc(C(=O)O)cc2)cc1	16	55*	-4	-18	17*	2
Cc1cc(C)nc(NC(=O)c2cc(Br)ccc2Cl)n1	-6	1	24	5	2	-18
Cc1ccc(CN2CCNC(=O)C2CC(=O)NC2CCCCCC2)cc1 (centres undefined)	0	0	-4	2	0	5
COC(=O)c1ccc(OS(=O)(=O)c2ccc(NC(C)=O)cc2)cc1	7	8	-14	-10	5	24*
SMILES	CHRM4 antagonist	M4 ag	CHO-K1 Ca PAM	M4 PAM	M1 ag parental	CHO-K1 Ca antag
COc1ccc(/C=C/C(=O)N(C)Cc2cccs2)cc1S(=O)(=O)N1CCOCC1	3	4	5	-2	16*	0
O=C1NC[C@H](CCCCN2C[C@H](Cc3ccc(O)cc3)N(CC3CCCCC3)C(=O)C2=O)N(CC2CCCCC2)C1=O	-9	1	7	6	1	-10
C[C@H](CO)N1C[C@H](C)[C@H](CN(C)C(=O)c2ccc3ccn(C)c3c2)OCc2cnnn2CCCC1=O	-2	1	19	8	1	-16
COc1ccc(OC)c(NC(=O)c2ccc(NC(C)=O)cc2)c1	3	1	6	5	0	5
O=C(Nc1ccc(Br)cc1)c1cccc(S(=O)(=O)Nc2cnc3ccccc3c2)c1	14	12	-7	-16	6	16
CCCCNS(=O)(=O)c1ccc(NC(=O)Cc2ccccc2[N+](=O)[O-])cc1	0	4	-13	1	1	0
O=C(Cc1cccc(NC(=O)C2CCN(C(=O)C3CCCCC3)CC2)c1)Nc1cccc(C(=O)N2CCCC2)c1	-3	-2	-24	-4	-1	11
COc1ccc(OC)c(NC(=O)CSc2nc(C)cs2)c1	3	-2	-2	45*	0	11
C[N+](C)(C)CCOC(=O)C1(c2ccccc2)CCCC1	97*	1	16	-14	1	-12
COc1ccc(C(=O)NCc2nnc(SCC(=O)Nc3ccccc3OC)n2C)cc1	-12	2	1	9	0	4
COc1ccc(NC(=O)CSCC(=O)N(C)Cc2cccc(OC)c2OC)cc1	-15	0	-33	0	0	26*
CCCC(=O)N1CCN(c2nc3ccc(Br)cc3s2)CC1	1	13	12	29*	12	2
CCN1C(=O)[C@H]2[C@@H](c3ccc(-c4ccccc4)cc3)N[C@@](Cc3ccccc3)(C(=O)OC)[C@H]2C1=O	-14	0	11	17	0	-10
O=C(O)c1ccccc1C(=O)c1ccc(F)c(F)c1	-4	0	0	3	0	-12
O=C(OCC(=O)N1CCN(C(=O)c2ccco2)CC1)c1cc(-c2cccc(Br)c2)nc2ccccc12	28*	9	12	-23	3	9
Cc1ccsc1/C=N/NC(=O)c1nnn(-c2nonc2N)c1CSc1ccccc1	-8	2	22	1	2	-13
COc1ccc(C(=O)CN2C(=O)NC3(CCCCC3)C2=O)cc1OC	-10	1	-2	5	19*	13
CC(=O)OCc1ccc(C2=CC(=O)CC(C)(C)C2=O)cc1	-13	1	-13	7	0	24*
Cc1cc(/C=N/n2cnnc2)c(C)n1-c1ccc(OCc2ccc(Cl)cc2)cc1	30*	5	4	-12	9	24*
